Only some compounds are listed: those with a hit (about 3.1% of all), similar ones and a draw of the others.
VDR inh = blocks the human vitamin D receptor. Potency, µM, inactives show max response, negative = inhibition, hits mostly inhibitors. AID 504847. VDR-SRC2-3 peptide fluorescence polarization, 2 h. P11473. actives 0.93% (n = 400,000); also: % is scaled to controls: 0 for no effect and ±100 for the full control effect
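Fluorescence polarization assay measuring small-molecule disruption of VDR binding to the coregulator peptide SRC2-3. Compounds were pin-transferred (23 nl) into the reagent mix and incubated 2 h at room temperature before reading.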
TDP1 block = TDP1 (human) enzyme inhibition; AID 485290; Potency, µM (top dose mostly 130 µM), for inactives: at the highest dose activity change, negative = inhibition, actives largely listed as inhibitors; actives 0.28% (n = 350,000); Q9NUW8; recombinant TDP1, AlphaScreen DNA substrate cleavage; also: % is scaled to controls: 0 for no effect and ±100 for the full control effect; nearly all actives have a fitted effect of over 40% in size
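Recombinant human Tdp1 (E. coli-expressed, 1 nM final) preincubated with compounds 15 min at room temperature, then 5'-biotin/3'-phosphotyrosine-FITC DNA substrate (15 nM final) added for 5 min. AlphaScreen beads (10 ug/ml final) added 10 min; cleavage lowers signal.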
PLK1 PBD block = inhibitors of human PLK1 polo-box domain binding. Potency, µM, for inactives: max response, negative = inhibition, usual class: inhibitors. actives 2.8% (n = 360,000). Plk1 PBD binding of FITC phosphopeptide, fluorescence polarization; also: series mostly up to about 57 µM; % is scaled to controls: 0 for no effect and ±100 for the full control effect; nearly all actives have a fitted effect of over 65% in size
ASM inhibitor = human S-ASM enzyme inhibition; P17405; Potency, µM (highest dose often 57.5 µM), inactives show at the top dose activity change, negative = inhibition, hits mostly inhibitors; actives 0.006% (n = 340,000); AID 504937; placental ASM, HMU-PC fluorogenic substrate, 60 min
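Human placenta-derived ASM enzyme was preincubated with compound for 10 minutes at room temperature, then given fluorogenic substrate HMU-PC0 (9 uM final) for 60 minutes at 37 °C; a pH 10 stop preceded fluorescence reading at Ex 386/Em 447 nm.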
Pin1 inh = inhibitors of human Pin1; Pin1 FP peptide displacement, HiFluor488, 10 min; Potency, µM (series often up to 115 µM), inactives show at the highest dose activity, negative = inhibition, most hits filed as inhibitors; actives 0.009% (n = 390,000); active = well fitted inhibition curve with a large enough effect in the polarisation, with a control signal flat, not every such curve was filed as active; inconclusive = small, poorly fitted or top-dose-only effect, or effect the other way, or a change in a side signal; inactive = no such curve, though single readings can be large or run the other way; the % refers to the polarisation; also: % is scaled to controls: 0 for no effect and ±100 for the full control effect
Target sequence (Q13526 whole entry, looked up): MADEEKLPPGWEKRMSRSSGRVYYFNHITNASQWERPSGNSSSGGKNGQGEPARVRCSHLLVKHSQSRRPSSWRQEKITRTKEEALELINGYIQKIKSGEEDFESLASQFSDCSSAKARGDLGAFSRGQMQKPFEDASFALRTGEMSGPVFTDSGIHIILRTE
Tb PFK inh = blocks T. brucei phosphofructokinase; T. brucei PFK, ADP-Glo luminescence; Potency, µM (highest dose often 57.5 µM), for the others: top-dose activity, negative = inhibition, hits mostly inhibitors; actives 0.17% (n = 330,000); AID 485367;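 also: 0% = uninhibited 1x PFK enzyme wells and -100% = no-enzyme wells; nearly all actives have a fitted effect of over 60% in size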
Target sequence (O15648 whole entry, looked up): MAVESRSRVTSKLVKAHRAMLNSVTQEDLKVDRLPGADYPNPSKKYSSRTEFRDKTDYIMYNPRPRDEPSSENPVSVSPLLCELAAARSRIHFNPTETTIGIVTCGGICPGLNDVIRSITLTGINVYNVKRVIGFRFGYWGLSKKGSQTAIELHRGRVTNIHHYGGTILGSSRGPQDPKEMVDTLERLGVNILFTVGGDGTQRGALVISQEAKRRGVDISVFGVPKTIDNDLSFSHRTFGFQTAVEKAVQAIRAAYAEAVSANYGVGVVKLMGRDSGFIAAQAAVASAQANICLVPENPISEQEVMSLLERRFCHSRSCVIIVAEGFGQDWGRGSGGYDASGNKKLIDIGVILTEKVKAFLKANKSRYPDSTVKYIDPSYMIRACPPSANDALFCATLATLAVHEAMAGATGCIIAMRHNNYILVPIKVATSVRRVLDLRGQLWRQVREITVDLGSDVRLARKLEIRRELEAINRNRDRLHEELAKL
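1.25 nM PFK with 0.5 mM F6P and 0.1 mM ATP in 0.1 M TEA pH 8.0, 5 mM MgCl2, incubated 45 min at room temperature; ADP measured by ADP-Glo luminescence; compounds titrated up to 57 uM.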
* hit, by the source's call; ? = inconclusive; / = not tested or not shown; [ ] = another dose, or the depositor's remark. Unless noted, calls follow the shape of the dose curve; as a rule, active = well fitted curve in the direction sought with a large enough effect; inconclusive = small, poorly fitted or top-dose-only effect, or another doubt; inactive = no such curve, though single readings can be large; an effect the other way counts as inactive or inconclusive. Potency is read from the fitted curve at half-maximal effect.

SMILES	VDR inh	TDP1 block	PLK1 PBD block	ASM inhibitor	Pin1 inh	Tb PFK inh
O=C(O)c1ccccc1C(=O)Nc1ccccc1	17%	6%	0%	2%	-3%	1%
CCOC(=O)C1=NN(c2ccccc2)C(=O)/C1=C\c1ccc(N(C)C)cc1	?	11%	1.9µM*	1%	-12%	20%
COc1cc(/C=C2/C(=O)N(c3ccc(Br)cc3)N=C2C)cc(OC)c1OC	?	/	1.3µM*	?	1%	0%
O=C(CC12CC3CC(CC(C3)C1)C2)N/N=C/c1ccncc1	?	4%	27µM*	2%	11%	4%
Cc1ccc(NS(=O)(=O)c2cc3c(cc2/C=C/c2ccccc2)NC(=O)CO3)cc1C	/	0%	/	/	?	/
CC(C)C[C@@H](NC(=O)[C@H](Cc1ccccc1)NC(=O)c1cnccn1)B(O)O	-10%	/	/	/	/	/
CCc1c(-c2ccccc2)nc2ccccc2c1C(=O)NCCc1ccccc1	10%	5%	/	/	-4%	/
CCn1nc(-c2ccccc2)c(-c2ccccc2)c(C(=O)Nc2ccccc2C(N)=O)c1=O	10%	2%	/	/	-4%	/
O=C(/C=C/c1ccncc1)c1ccc(NC(=O)c2ccccc2F)cc1	32µM*	0%	-7%	-2%	17%	?
CC(C)CC(=O)NC(=S)Nc1ccc(S(=O)(=O)N2CCCC2)cc1	-19%	-4%	24µM*	4%	0%	0%
O=C(Nc1cccc(Cl)c1)OCC#CCCl	3.5µM*	21%	/	/	/	/
C=CCN1CC(O)=C(c2ccccc2)C1=N	9%	-2%	-3%	3%	0%	2%
COc1ccccc1N1CCN(c2nc3ccccc3n3cnnc23)CC1	6%	-2%	/	/	-2%	/
Cc1cccc(NC(=O)C2CCCN(S(=O)(=O)c3c(C)noc3/C=C/N(C)C)C2)c1C (stereo unspecified)	9%	9%	/	/	?	/
COc1ccccc1/C=C1/C(=O)N(c2ccccc2)N=C1C	?	/	2.7µM*	-5%	-3%	5%
CCc1c(C)nc(SCC(=O)N2CCCCC2CC)[nH]c1=O (stereo unspecified)	?	2%	24µM*	1%	-1%	-8%
O=c1[nH]ncc2ccccc12	/	19%	/	/	/	/
O=C(Nc1nc(-c2ccccc2)c(-c2ccccc2)o1)c1ccc(F)cc1	-9%	12%	3µM*	-9%	1%	1%
O=C(O)c1cccc2cccc(-c3c4ccc(=O)c(O)c-4oc4c(O)c(O)ccc34)c12	?	/	4.7µM*	-25%	/	/
CNC(=O)c1ccc2nc(-c3ccccc3)c(-c3ccccc3)nc2c1	-2%	1%	/	/	?	/
CC(C)CC(=O)Nc1cccc2c1C(=O)N(c1ccccc1)C2=O	-9%	5%	-1%	-5%	?	-1%
CCCCOc1ccc(CNC(=O)CCCN2C(=O)CSc3c2c(C)nn3-c2ccccc2)cc1	1%	7%	/	/	?	/
COc1cccc(C2c3c(ncn(-c4ccccc4C)c3=N)Oc3ccc4ccccc4c32)c1 (stereo unspecified)	/	4%	/	/	15%	/
Cc1nnc(NC(=O)CSc2nnc(-c3ccoc3C)n2CC(C)C)s1	?	9%	27µM*	-1%	3%	1%
CN1/C(=C\C(=O)COC(=O)CNC(=O)c2ccccc2F)C(C)(C)c2ccccc21	8%	1%	-8%	29%	-4%	0%
SMILES	VDR inh	TDP1 block	PLK1 PBD block	ASM inhibitor	Pin1 inh	Tb PFK inh
CC(C(=O)N(C)C1CCS(=O)(=O)C1)N1C(=O)/C(=C/c2ccco2)SC1=S (stereo unspecified)	-20%	-16%	?	-14%	0%	-7%
O=S(=O)(NN1CCOCC1)c1cc(Cl)cc(Cl)c1O	?	5%[56.1 µM]	15µM*	9%	-9%	-2%
O=C(COC(=O)c1cc(-c2ccc(Cl)s2)nc2ccccc12)NCc1ccco1	79µM*	2%	?	222%	?	9%
CCCCc1nc2cc(C(=O)N3CCNC(=O)C3CC(=O)OC)ccc2o1 (stereo unspecified)	-1%	3%[56.1 µM]	-5%	0%	-9%	0%
COc1cc2cc(CNc3ccc(C)cc3)c(=O)n(CC(=O)Nc3ccc(F)cc3F)c2cc1OC	0%	3%	/	/	-19%	/
O=S(=O)(c1ccc(=S)[nH]c1)N1CCN(Cc2ccccc2)CC1	79µM*	1%	?	0%	-5%	1%
COc1cc([C@H]2c3cc4c(cc3[C@@H](O[C@H]3O[C@H]5CO[C@@H](C)O[C@H]5[C@@H](O)[C@@H]3O)[C@@H]3COC(=O)[C@H]23)OCO4)cc(OC)c1O	-1%	3%[56.1 µM]	/	/	/	/
CCOc1ccc(CCNC(=O)c2cn(CC)c3ccc(S(=O)(=O)N4CCCCCC4)cc3c2=O)cc1OCC	2%	5%	/	/	11%	/
COc1ccccc1C(=O)NNC(=O)c1cccc(C)c1	71µM*	/	17µM*	0%	1%	-1%
Cc1cc(C)cc(-n2ccn(CC(=O)Nc3ccccc3C(F)(F)F)c(=O)c2=O)c1	7%	-4%	/	/	1%	/
CC(/C=C/C=C(C)/C=C/C(=O)O)=C\C=C\C=C(C)\C=C\C=C(C)\C=C\C(=O)O	/	2.8µM*	/	/	/	/
CCOC(=O)C1C2C=CC3(CN(Cc4cccs4)C(=O)C13)O2 (stereo unspecified)	-8%	5%	17µM*	1%	0%	0%
CN(Cc1c(C(=O)N/N=C/c2ccccc2)nnn1-c1nonc1N)C1CCCCC1	?	3%	30µM*	-2%	-1%	-3%
COC(=O)c1sccc1NC(=O)c1cccc(Cl)c1	-13%	/	5%	-5%	-1%	/
CCN(CC)c1ccc(C(=S)N2CCN(c3ccccc3)CC2)cc1	-7%	8%	13µM*	-9%	-2%	-7%
O=[N+]([O-])c1cccc(C(=Nc2ccccc2)NO)c1	-2%	2%	0%	1%	-4%	3%
Cc1ccc(CNC(=O)c2cccc(-n3cnc4cccnc43)c2)cc1	2%	0%	/	/	-2%	/
CC1(C)Cc2c(cnn2-c2ccc(F)cc2)C(NC(=O)c2ccco2)C1 (stereo unspecified)	-19%	4%	1%	4%	-1%	-3%
COc1ccc(CNC(=O)Nc2ccccc2)cc1	?	5%	12µM*	3%	-10%	0%
Cc1ccc(NC(=O)N/C=C/c2ccc(Cl)cc2)cc1	-5%	-2%	27µM*	-2%	0%	1%

Compound activity from PubChem BioAssay.
